Here are results for 31 compounds from PubChem BioAssay AID862 (The Scripps Research Institute Molecular Screening Center, 2007).

In all, about 190,000 compounds went through this assay and about 1,700 (0.89%) were called active.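 The calls were made as follows: active = inhibition above the mean inhibition across all screened compounds plus 3 SD (cut at about 44% in these data); inactive = the rest.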 For the sample, actives were picked, then their nearest neighbours and some compounds at random.

A short description of this experiment: IL-6 driven STAT3 reporter inhibitors, primary screen, U3A cells, luciferase, luminescence, MLSCN library (AID 862).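 Also: 0% = DMSO only wells and 100% = 100 µM nifuroxazide control wells.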 As to conditions: IL-6 STAT3-luciferase reporter, at 5.5 µM, hits give high values, host cell line lacks STAT1.
For the compound `COc1cc2c(cc1O)[C@H](Cc1ccc(Oc3cc(C[C@@H]4NCCc5cc(OC)c(O)cc54)ccc3O)cc1)NCC2`, the inhibition was -0.3% (inactive).

Take `CC(C)(C)C1CCC(OC(=O)CCC(=O)Nc2ccccc2)CC1` (stereo unspecified): the inhibition was 5.2% (inactive).

For `COc1c(Cl)cc(C(=O)Nc2ccc(Cl)cn2)cc1Cl`, the inhibition was -37.3% (inactive).

Take `c1coc(CNc2ncnc3ccccc23)c1`: the inhibition is 61.2% (active).

Turning to `OCCCC1CCCCN1Cc1nc(Cc2ccccc2Cl)no1` (stereo unspecified), the inhibition was 4.3% (inactive).

For `COc1cc(SC)ccc1C(=O)NCCOc1ccccc1Cl`, the inhibition is -8.5% (inactive).

With `Cc1ccc(S(=O)(=O)N2CCN(CC(=O)N/N=C/c3cc([N+](=O)[O-])ccc3Cl)CC2)cc1`, the inhibition is -9.8% (inactive).

In the case of `CCn1c2ccccc2c2cc(NC(=O)COC(=O)c3cc(S(=O)(=O)N4CCCCC4)ccc3Cl)ccc21`, the inhibition was 4% (inactive).

Consider `C/C(=N\NC(=O)CSc1nc2ccccc2c(=O)n1-c1ccccc1C)c1cccs1`, for which the inhibition is -9.1% (inactive).

For `COC(=O)c1sc2[nH]c(=S)n(N)c(=O)c2c1C`, the inhibition is 8.3% (inactive).

`O=C(Nc1ccn(Cc2ccccc2)n1)c1n[nH]c([N+](=O)[O-])c1Cl`: the inhibition is 53.5% (active).

For `COc1cc(N=Cc2c(O)[nH]c3ccccc23)cc(OC)c1OC`, the inhibition was 56% (active).

`CC(=O)NC(Cc1ccc(F)c(F)c1)C(=O)NC1CCN(c2nnnn2-c2ccccc2)CC1` (stereo unspecified): the inhibition is 10.3% (inactive).

For the compound `COc1cccc(C(=O)Nc2cccnc2)c1OC`, the inhibition was 2.9% (inactive).

With `O=C(NCCSCc1ccccc1)c1ccc(Cl)c(S(=O)(=O)N2CCOCC2)c1`, the inhibition was 21% (inactive).

For the compound `Clc1ccc2nc(CSc3ccccc3)cn2c1`, the inhibition was 62.7% (active).

Consider `Cc1cccc(C(=O)Nc2ccccc2C(=O)NCc2cccnc2)c1`, for which the inhibition was 10.3% (inactive).

Consider `Cc1noc(NS(=O)(=O)c2ccc(N/C=C/C(=O)c3ccccc3)cc2)c1C`, for which the inhibition was -6.5% (inactive).

On to `CN1C(=O)/C(=C/c2ccco2)SC1=Nc1cccc(C(=O)O)c1`, for which the inhibition was 3.5% (inactive).

As to `O=C(Nc1ccc(NC(=O)c2cccs2)cn1)c1ccco1`, the inhibition is 48.3% (active).

With `Cc1ccc(OCCCn2c(=O)oc3ccccc32)cc1`, the inhibition is 16.3% (inactive).

`COC(=O)Cc1ccc(OCC(=O)Nc2ccc(OC(F)(F)F)cc2)cc1`: the inhibition was -10.9% (inactive).

As to `COc1ccc(-c2cn3ccsc3n2)cc1`, the inhibition is 28.9% (inactive).

As to `O=S(=O)(Nc1ccccn1)c1ccc(Oc2ccccc2)cc1`, the inhibition was -1.5% (inactive).

As for `COc1cccc2sc(NNC(=O)c3nc4ccccc4s3)nc12`, the inhibition is -23.2% (inactive).

Consider `Cc1cccc(NC(=S)NC23CN4CN(CN(C4)C2)C3)c1`, for which the inhibition was 4.5% (inactive).

As for `CCN(CCCNC(=O)CSc1cc(=O)n(C)c2cc(Cl)ccc12)Cc1ccccc1`, the inhibition is 5.2% (inactive).

Turning to `O=C(O)c1ccc(N/N=C/c2cn(-c3ccccc3)nc2-c2cccs2)cc1`, the inhibition was 1% (inactive).

On to `CCOC(=O)CNc1nc2ccccc2n2c(C)nnc12`, for which the inhibition was 24.4% (inactive).

On to `COCCC(=O)Nc1ccc2c(c1)CN(C(=O)CCOC)CC2`, for which the inhibition was -5.3% (inactive).

As to `Nc1ncc(-c2cc3ccccc3oc2=O)s1`, the inhibition was 14.8% (inactive).
